Screening results: PubChem BioAssay, several laboratories
Most compounds without a hit are left out; they make up all but 3.6% or so of the library.
Anthrax LF inh2 = Bacillus anthracis LF protease inhibitors, primary screen, biochemical, multiplex microsphere, MLPCN library; multiplex microsphere protease cleavage assay; inhibition, % at 10 µM; 360,000 compounds, 0.12% hits
MazEF act = activators of E. coli MazEF toxin-antitoxin RNase, primary screen, biochemical, fluorescence, uHTS; AID 504720, 2011; FAM/BHQ RNA-DNA oligo cleavage fluorescence, 5 h; activation, % at 20 µM; 350,000 compounds, 0.32% hits; Endoribonuclease toxin MazF (Escherichia coli (strain K12)), P0AE70; in the data active = activation above about 50%
BoNT A protease = BoNT/A light chain protease inhibitors, primary screen, biochemical, flow cytometry, MLPCN library | Botulinum neurotoxin type A light chain protease (Clostridium botulinum A str. ATCC 3502) | multiplex microsphere protease substrate cleavage | inhibition, % at 10 µM | 360,000 compounds, 0.17% hits
BoNT F protease = BoNT/F light chain protease inhibitors, primary screen, biochemical, flow cytometry, MLPCN library; Botulinum neurotoxin type F light chain protease (Clostridium botulinum); 360,000 compounds, 0.22% hits; AID 588497, 2011; Multiplex microsphere protease cleavage assay; inhibition, % at 10 µM; in the data active = inhibition above about 35%, passing the limit was not always enough; inconclusive = no clear call, values can overlap the other calls
Autofluor counter = counter-screen for toxin protease inhibitors: compound fluorescence; compound autofluorescence counterscreen, microsphere flow cytometry; hits give high values; fluorescence intensity (concentration not given with the values); 360,000 compounds, 3.1% hits; in the data active = fluorescence intensity above about 16000; inconclusive = no clear call, values can overlap the other calls
Each line names hits and unclear results; the compound was inactive in the other large screens; ! = a repeat was not active. Rule as the data show it, unless noted: active = inhibition above about 30%; inconclusive = no clear call, values can overlap the other calls; inactive = below that.

CCN(CC)C(=O)COc1ccc(S(=O)(=O)N2CCOCC2)cc1	Autofluor counter 16440
CCN1C(=O)c2c(C)nc3ccccc3c2C1=O	Autofluor counter 20844
CCOC(=O)CC1COCCN1C(=O)c1ccc2oc(Cc3ccccc3)nc2c1 (configuration not stated)	none
Cc1ccc(NC(=O)CS(=O)CC(=O)N(CC(=O)NC(C)(C)C)c2cccc(C)c2C)cc1 (configuration not stated)	none
O=C(OCC#CCSc1nc2ccccc2o1)c1ccco1	BoNT A protease inconclusive, Autofluor counter 22148
Cc1nc(CC(=O)c2ccc(O)cc2O)cs1	BoNT A protease inconclusive, Autofluor counter 22193
COc1ccc(S(=O)(=O)N2CCCCC2)cc1NC(=O)Cc1ccc(Br)cc1	none
Cc1ccc(S(=O)(=O)N(CC(=O)N2CCOCC2)C2CCCCC2)cc1	BoNT A protease inconclusive, Autofluor counter 23611
Cc1nc(Nc2ccc3c(c2)OCCO3)c2oc3ccccc3c2n1	none
CCc1ccccc1NC(=O)c1ccccc1N1C(=O)C2C3C=CC(C3)C2C1=O (configuration not stated)	none
O=C(Oc1c(Cl)cc(Cl)c2ccccc12)N1CCCC1	Autofluor counter 22642
CCN(C(=O)c1cc2ccccc2oc1=O)c1ccccc1	Autofluor counter inconclusive
CCN1C(c2ccccc2)=C(c2ccccc2)S/C1=C/C=C1\SC(=S)N(C)C1=O	Anthrax LF inh2 41, BoNT A protease 141
CCc1nc2ccc(C(=O)NCc3ccccc3OC)cn2c1N(C)Cc1ccc(N(C)C)cc1	none (no result: MazEF act)
N#C/C(=C\c1c[nH]c2ccccc12)C(N)=O	BoNT F protease inconclusive
CCOc1cc(C(=O)N2CCC(CC3CC(c4ccc(Cl)cc4)=NO3)(C(=O)NCC3CCCCC3)CC2)cc(OCC)c1OCC (configuration not stated)	none
COc1ccc(S(=O)(=O)Nc2ccccc2C(=O)N2CCOCC2)cc1Cl	Autofluor counter 17400
CCNc1ccc(Br)cc(C(=O)/C=C/c2c(Cl)cccc2Cl)c1=O	BoNT A protease 59.0
CN(C)CCCOC(=O)c1sc2ccccc2c1Cl	none
COc1ccc(S(=O)(=O)NC(=O)C2(C)CCN2C(=O)CCc2ccc(Cl)cc2Cl)cc1 (configuration not stated)	none (no result: MazEF act)
COC(=O)C1C(c2ccccc2)C(C(=O)OCc2ccco2)C1c1ccccc1 (configuration not stated)	Autofluor counter 20681
O=C(Nc1cccc(-c2nc3ccccc3[nH]2)c1)c1cccc(NC(=O)c2ccco2)c1	MazEF act 65.8
CCC(=O)Oc1ccc2c(c1)O/C(=C\c1ccco1)C2=O	MazEF act 691 (no result: Anthrax LF inh2, BoNT A protease, BoNT F protease, Autofluor counter)
CC1(C(=O)NS(=O)(=O)c2ccccc2)CCN1C(=O)Cc1cc(F)ccc1F (configuration not stated)	none (no result: MazEF act)
COc1ccc2c(c1)OCC(O)(c1ccccc1)C2=O (configuration not stated)	none
COC(=O)C=CC(=NNc1ccccc1)c1ccccc1	none
Cn1c(=O)n(C)c2cc([N+](=O)[O-])c(N3CCN(S(=O)(=O)c4ccc(C(C)(C)C)cc4)CC3)cc21	none
O=[N+]([O-])c1ccc(N2CCCC2)c2ncccc12	MazEF act 101
COc1ccc(C2C3=C(CCCC3=O)Nc3c(-c4ccccc4)c(C)nn32)cc1 (configuration not stated)	Autofluor counter 22999
COc1cc(C(O)P(=O)(OC2CCCCC2)c2ccc(N(C)C)cc2)cc(OC)c1OC (configuration not stated)	Autofluor counter 16951
O=C(Nc1ccc(N2CCN(C(=O)c3cccs3)CC2)c(Cl)c1)c1ccco1	Autofluor counter 16928
CCc1ccc(C(=O)COC(=O)c2ccc(-c3nnc(-c4ccccc4)o3)cc2)cc1	Autofluor counter 24076
COc1ccc(C(=O)Nn2cnnc2)cc1OC	none
COc1ccc2c(c1)C1NC(=S)NC(C)(O2)C1C(=O)Nc1ccc(C)cc1C (configuration not stated)	BoNT F protease 39.6
O=C(O)C1CC=CCC1C(=O)N1CCN(c2nc(-c3ccccc3)c3ccccc3n2)CC1 (configuration not stated)	none
COc1cc(N/C(N)=N/c2nc(C)cc(C)n2)c(OC)cc1Cl	none
S=c1[nH]nc(CCCc2n[nH]c(=S)o2)o1	none
